“And” between values parts separate entries of the source, which are not always exact repeats. Identical values can stand only once. Compounds without any hit were thinned out: in the full panel of roughly 83,000, 20% have a hit.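 Activity criterion: percent growth below 10, measured after cells in 96-well plates were exposed to a single compound concentration for 48 hours.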 Values without a mark were called inactive. The source made the active and inactive calls.
Each compound was assayed on MDA-MB-468 breast (assay: NCI-60 one-dose screen, 48 h (100 = growth as untreated, 0 = no growth, -100 = all killed)). Conditions: 10 µM unless noted.

Row | Structure (SMILES) | growth
1 | COc1ccc2c(c1)N(CCO)C1=C(C(=O)OC1)C2c1ccc(OC)c(OC)c1 (stereo not given) | 0.0938% (active)
2 | C[C@H]1[C@H](C)CC[C@]2(C(=O)O)CC[C@]3(C)C(=CC[C@@H]4[C@@]5(C)C[C@@H](Cc6cn([C@@H]7O[C@H](CO)[C@@H](O)[C@H](O)[C@H]7O)nn6)[C@H](O)C(C)(C)[C@@H]5CC[C@]43C)[C@H]12 | 94.1%
3 | O=C1/C(=C/c2ccccc2Br)COc2ccc(O)c(O)c21 | 19.2%
4 | COc1ccc(OC)c(/C=C/C(=O)c2c(C)nc3ccccc3c2/C=C/c2ccccc2)c1 | 60.5%
5 | CN1CCN(CCCOc2cccc3nc(Nc4ccc(F)c(F)c4)ccc23)CC1 | -67.3% (active)
6 | CCC(=O)c1ccc(O)c(OC)c1 | 103%
7 | COc1ccc(C(=O)/C=C/c2c(C(F)(F)F)nc3ccccn23)cc1OC | -59.9% (active)
8 | Cn1ccnc1C(=O)/C=C/c1ccc(CNC(=O)c2ccc(Cl)cc2)cc1 | -14.5% (active)
9 | COCCc1n(Cc2ccc3ccccc3c2)c2ccccc2[n+]1Cc1ccc2ccccc2c1 | -23.4% (active)
10 | O=NC1CC=CCC1c1ccccc1 (stereo not given) | 104%
11 | Cc1ccccc1NC(=O)NC(CC(N)=O)c1ccc2c(c1)nc(-c1cccc(Oc3ccc(C(C)(C)C)cc3)c1)n2CCCN1CCCCC1C (stereo not given) | -78.8% (active)
12 | CC(=O)c1ccc(C)cc1 | 98.4%
13 | Cc1cc2c(C(C)C)c(O)c(O)c(C=NCc3ccoc3)c2c(O)c1-c1c(C)cc2c(C(C)C)c(O)c(O)c(C=NCc3ccco3)c2c1O | 61%
14 | C[C@@H](C[C@H](CCO)c1ccccc1)c1ccc2ccccc2c1 | -54.1% (active)
15 | CCCCOc1ccc(/C=N/Nc2cc(C)nc3ccc(Cl)cc23)cc1 | -65.9% (active)
16 | COc1ccc(/C=C2\Oc3cc(OCCN4CCCC4)ccc3C2=O)c(OC)c1 | 86.5%
17 | O=C(C=C=Nc1ccccc1)C(=O)N=C=Cc1ccccc1 | 22%
18 | Cn1cc2c(c1)-c1c(sc3nc(-c4ccc(NC(=O)Nc5cc(C(C)(C)C)on5)cc4)cn13)CC2 | 68.8%
19 | CN1CCN(c2nc(NCCCCNc3ccnc4cc(Cl)ccc34)c3ccccc3n2)CC1 | 62.4%
20 | COc1cc(-c2csc(NC(=O)Nc3ccc(Cl)c(C(F)(F)F)c3)n2)cc(OC)c1OC | -12.7% (active)

Row | Structure (SMILES) | growth
21 | Cn1c2ccccc2c2nn(Cc3ccccc3)c(=O)nc21 | 106%
22 | O=S(=O)(Cc1ccc(Cl)cc1Cl)c1ccc(Cl)cc1 | -29.8% (active)
23 | CCCCc1ccc(NC(=O)N(CCCl)N=O)cc1 | 91.4%
24 | O=C(NC(Cc1ccccc1)C(=O)CCl)OCc1ccccc1 (stereo not given) | 79.8%
25 | CC1CCN(CC(=O)Nn2c(COc3ccccc3)nc3ccccc3c2=O)CC1 | 50.9%
26 | COc1ccc(Br)c2ccccc12 | 100%
27 | Nc1nc(N)c(N=Nc2c(Br)cc(S(N)(=O)=O)cc2Br)c(N)n1 | 54%
28 | CN(C)Cc1c(-c2ccccc2)[nH]c2ccccc12 | 103%
29 | COc1cc(-c2cc(C(=O)Nc3nc4ccccc4s3)nc3cc(-c4ccccc4)nn23)cc(OC)c1OC | 59.6%
30 | COC(=O)c1cnc2c(c1)Oc1ccc(Cl)cc1-c1cc(C)nn1-2 | 92%
31 | C=C(CNCCc1ccc(O)cc1)[C@@H]1CC[C@]2(CO)CC[C@]3(C)[C@H](CC[C@@H]4[C@@]5(C)CCC(NCCc6ccc(O)cc6)C(C)(C)[C@@H]5CC[C@]43C)[C@@H]12 (stereo not given in full) | -74.6% (active)
32 | CN1CCN(Cc2ccc(NC(=O)c3cncc(C#Cc4cnc(N)c5ncccc45)c3)cc2C(F)(F)F)CC1 | -43.8% (active)
33 | COc1cc(/C=N/Nc2nc3c([nH]2)c(=O)n(C)c(=O)n3C)ccc1O | 103% and 122%
34 | COc1ccc(/C=N/NC2=NC3C(S2)N(C)C(=O)N3C)cc1 (stereo not given) | -8.86% (active)
35 | CCN1CCN(c2cc(C(=O)Nc3nc(-c4cc(OC)c(OC)c(OC)c4)cs3)cc(C(F)(F)F)c2)CC1 | 84.8%
36 | CCN(CC)CCOc1ccc(C2=C(c3ccccc3)CCc3cc(OC)ccc32)cc1 | -44.2% (active)
37 | CC(Br)C(O)c1cc2c(cc1Br)OCO2 (stereo not given) | 108%
38 | COc1ccc(Cc2nc3cc(OC)c(OC)cc3c(=O)[nH]2)cc1 | 56%
39 | CCCCCCCC(=O)SCC/C=C/[C@@H]1CC(=O)NCc2cccc(n2)C2=N[C@@](C)(CS2)C(=O)N[C@@H](C(C)C)C(=O)O1 | 12.4%
40 | O=S(=O)(Nc1ccc(F)c(Cl)c1)c1ccc(-c2cnc(C3CC3)o2)cc1 | -23.9% (active)
